Results as given in PubChem BioAssay.
The source made the active and inactive calls.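 Rule for the calls, unless noted: active = visually confirmed hit in the image check and inhibition above 20%; inconclusive = visually confirmed hit but inhibition not above 20%; inactive = no visual hit in the image check.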

Tests used:
[1] = inhibitors of TNFa-induced NFkB p65 translocation, primary screen, imaging, HUVEC, MLSMR starter and 10KST1 sets (AID 438;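 active = inhibition above 20% together with a positive visual image hit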;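 note: compound added about 3h40 before a 20 min TNFalpha stimulation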;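 for inhibition: signal is the nuclear over cytoplasmic p65 intensity ratio per well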); details: HUVEC TNFa-induced p65 nuclear translocation; cell count: measured here: nuclei count (cytotoxicity indicator), at 2.08 µM; inhibition: at 2 µM, stronger effect = higher value, 0% TNFa-plus-vehicle, 100% no-TNFa wells
[2] = reduction of polyQ htt aggregates in cells – imaging, exon1htt(103Q)mCFP cells, high-content imaging, primary screen (AID 483;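 active = visual image review flags a hit and inhibition of aggregation exceeds 20%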;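 note: compound exposure lasted 3 days before fixation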;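 for nuclei count: percent of the per-plate median nuclei count of sample wells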); details: exon1htt(103Q)mCFP cell line, aggregate imaging, at 2 µM; inhibition of aggregation: stronger effect = higher value; nuclei count: measured here: cell count, toxicity
[3] = endothelial E-selectin expression blockers – imaging, HUVEC, immunofluorescence, MLSMR starter and 10KST1 sets, primary screen (AID 487); details: HUVEC TNFalpha-induced E-selectin immunofluorescence imaging, at 2 µM; inhibition: stronger effect = higher value; nuclei count: measured here: cell number, toxicity;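 for inhibition: signal is fraction of cell area covered by stained E-selectin grains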;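 for nuclei count: 100% = median nuclei count of all wells on the same plate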
[4] = biological target: Voltage-gated potassium channel subunit beta-2 (Rattus norvegicus) (UniProt P62483); assay: inhibitors of rat Kvbeta2 reductase activity – biochemical, NADPH fluorescence, primary screen (AID 622;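 active = fluorescence slope higher than the sample average by over 3 SD, cut at about -0.22 in these data, passing the limit was not always enough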;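 note: slope of raw intensity against log time taken from 70 to 1610 s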); details: recombinant KvBeta, 4-cyanobenzaldehyde reduction, at 10 µM, stronger effect = higher value
Sequence of Voltage-gated potassium channel subunit beta-2 (Rattus norvegicus) (P62483 whole entry, looked up): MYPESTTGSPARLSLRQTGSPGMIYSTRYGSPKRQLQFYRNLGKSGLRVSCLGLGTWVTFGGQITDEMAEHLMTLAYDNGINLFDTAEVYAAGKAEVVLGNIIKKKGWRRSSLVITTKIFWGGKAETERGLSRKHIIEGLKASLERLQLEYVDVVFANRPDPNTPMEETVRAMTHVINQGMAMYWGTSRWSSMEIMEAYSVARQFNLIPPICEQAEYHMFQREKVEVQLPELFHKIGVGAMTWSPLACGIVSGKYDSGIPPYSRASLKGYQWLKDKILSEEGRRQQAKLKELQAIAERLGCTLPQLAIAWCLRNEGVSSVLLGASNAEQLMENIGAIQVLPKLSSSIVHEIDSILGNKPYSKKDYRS

[5] = biological target: Voltage-gated potassium channel subunit beta-2 (Rattus norvegicus) (UniProt P62483); assay: enhancers of rat Kvbeta2 NADPH turnover – biochemical, NADPH fluorescence, primary screen (AID 623;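 active = NADPH fluorescence slope more negative than the mean of all samples by about 3 SD, 99.7% confidence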;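 note: fluorescence intensity change per second fitted from 20 to 320 s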); details: Recombinant KvBeta, NADPH fluorescence decrease slope, 10 min; at 10 µM; stronger effect = lower value
[6] = biological target: Alpha-2C adrenergic receptor (Homo sapiens) (UniProt P18825); assay: compounds altering alpha2C-coupled GIRK flux – cell-based, HEK293 alpha2C/GIRK1/2, thallium flux, primary screen (AID 624;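 active = fluorescence slope after compound addition differing from the mean of all screened samples at 99.7% confidence, in either direction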;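 note: slope of fluorescence ratio to pre-addition baseline per second over 15 to 24 s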); details: thallium flux BTC fluorescence, at 10 µM, actives lie on both sides
Sequence of Alpha-2C adrenergic receptor (Homo sapiens) (P18825 whole entry, looked up): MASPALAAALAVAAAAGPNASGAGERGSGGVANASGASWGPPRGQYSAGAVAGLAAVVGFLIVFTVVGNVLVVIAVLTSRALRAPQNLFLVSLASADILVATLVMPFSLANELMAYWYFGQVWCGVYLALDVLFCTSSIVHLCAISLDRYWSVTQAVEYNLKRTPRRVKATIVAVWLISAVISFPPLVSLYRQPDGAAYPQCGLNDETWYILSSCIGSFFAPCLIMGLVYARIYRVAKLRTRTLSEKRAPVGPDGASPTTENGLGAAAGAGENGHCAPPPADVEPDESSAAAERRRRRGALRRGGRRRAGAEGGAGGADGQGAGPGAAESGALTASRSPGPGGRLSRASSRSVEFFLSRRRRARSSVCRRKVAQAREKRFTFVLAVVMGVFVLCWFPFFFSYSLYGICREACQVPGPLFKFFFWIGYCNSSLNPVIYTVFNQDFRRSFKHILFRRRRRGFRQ

[7] = blockers of RIG-like receptor reporter activation – cell-based, Sendai virus stimulus, luciferase, 10K MLSCN set, TLR/RLR signaling modifier project, primary screen (AID 602276;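 active = inhibition at or above 50% at 10 µM; inactive = inhibition below 50%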;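 note: firefly luciferase from ISG56 promoter only with Renilla not read in this screen; 0% = Sendai virus plus DMSO and 100% = medium plus DMSO without virus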); details: HEK293 RL24 IRF3 luciferase reporter, at 10 µM, stronger effect = higher value
[8] = TLR3 IRF3 reporter activation blockers – cell-based, poly I:C stimulus, luciferase, 10K MLSCN set, primary screen (AID 602277;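 active = inhibition of the reporter signal at or above 50%; inactive = inhibition below 50%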); details: HEK293-TLR3 RL24 IRF3 luciferase reporter, at 10 µM, stronger effect = higher value

SMILES	cell count [1]	inhibition [1]	inhibition of aggregation [2]	nuclei count [2] [%]	inhibition [3]	nuclei count [3] [%]	fluorescence slope [4]	NADPH fluorescence slope [5]	slope [6]	inhibition [7]	inhibition [8]
COC(=O)c1ccc(NC(=O)CN2CCCC2)cc1	612	-11.4% (inactive)	13.1% (inactive)	107	51.6% (inactive)	141	-0.514 (inactive)	-6.2e-05 (inactive)	0.00467 (inactive)	9.14% (inactive)	7.68% (inactive)
COc1cc(NC(=O)Cc2ccccc2OC)cc(OC)c1	575	-4.8% (inactive)	9.8% (inactive)	81.8	-96.9% (inactive)	87.6	-0.452 (inactive)	-2e-05 (inactive)	0.00483 (inactive)	-19% (inactive)	-15% (inactive)
COC(=O)C1=C(C)n2nnnc2NC1c1ccc(Cl)cc1 (stereo not drawn)	340	3.6% (inactive)	-8.8% (inactive)	99.4	-119% (inactive)	80.4	-0.367 (inactive)	1.8e-05 (inactive)	0.00153 (inactive)	2.58% (inactive)	10.6% (inactive)
COC(=O)CSc1nc2nc(C)cc(C)n2n1	722	-4.5% (inactive)	0.1% (inactive)	98.6	-33.5% (inactive)	108	-0.552 (inactive)	-1.8e-05 (inactive)	0.00719 (inactive)	11.7% (inactive)	28.1% (inactive)
CCSc1nnc2c(n1)OC=Nc1ccc(Br)cc1-2	262	-12.8% (inactive)	20.4% (inactive)	62.3	-24.2% (inactive)	84.5	-0.38 (inactive)	-3.3e-05 (inactive)	0.00298 (inactive)	15.5% (inactive)	20.5% (inactive)
O=C(CSc1nnc2c3cc(F)ccc3nc(-c3ccccc3)n12)N1CCOCC1	597	4.9% (inactive)	-0.6% (inactive)	104	-23.2% (inactive)	96.3	-0.37 (inactive)	-7.1e-06 (inactive)	0.00625 (inactive)	-0.506% (inactive)	-0.765% (inactive)
CCCCOCP(=O)(CCCC)COCCCC	369	0% (inactive)	8.7% (inactive)	88.5	-35.3% (inactive)	100	-0.459 (inactive)	-8.4e-05 (inactive)	0.00748 (inactive)	11.3% (inactive)	22% (inactive)
CCCc1cc(=O)oc2c(C)c3occ(C)c3cc12	486	2.1% (inactive)	-5.5% (inactive)	99.6	-11.9% (inactive)	109	-0.57 (inactive)	-4.7e-05 (inactive)	0.00609 (inactive)	2.73% (inactive)	6.19% (inactive)
O=C(O)c1cc2c(s1)CCCC2	473	6.3% (inactive)	8.1% (inactive)	100	15.7% (inactive)	111	-0.383 (inactive)	-2.9e-06 (inactive)	0.00578 (inactive)	4.53% (inactive)	8.58% (inactive)
Cc1ccc(-c2ccc(SCC(=O)Nc3nonc3C)nn2)cc1	413	2.2% (inactive)	-2% (inactive)	103	-24.8% (inactive)	108	-0.283 (inactive)	-5.6e-05 (inactive)	0.00591 (inactive)	9.6% (inactive)	15.8% (inactive)
CCOC(=O)c1sc(NC(=O)c2noc3c2CCCC3)c(C(=O)OCC)c1C	688	-2.9% (inactive)	-14.8% (inactive)	120	-47.9% (inactive)	87.6	-0.549 (inactive)	1e-05 (inactive)	0.0086 (inactive)	2.17% (inactive)	6.46% (inactive)
CCN1CCN(C(=O)c2oc(=O)c3ccccc3c2-c2ccc(C)cc2)CC1	805	-15.2% (inactive)	8.7% (inactive)	94.3	-58.3% (inactive)	121	-0.49 (inactive)	-4.9e-05 (inactive)	0.00617 (inactive)	10.4% (inactive)	27.7% (inactive)
Cc1nc2ccccc2c2oc(C(=O)NCCN3CCCCC3C)cc12 (stereo not drawn)	558	5.4% (inactive)	15.4% (inactive)	87.5	-1.3% (inactive)	120	-0.614 (inactive)	-3.9e-05 (inactive)	0.00617 (inactive)	7.56% (inactive)	66.5% (active)
Cc1ccc(C)c(NC(=O)c2ccc3c(c2)N(Cc2ccc(F)cc2)C(=O)CS3=O)c1 (stereo not drawn)	622	6.2% (inactive)	-0.7% (inactive)	105	3.5% (inactive)	122	-0.546 (inactive)	-2.3e-05 (inactive)	0.00733 (inactive)	4.49% (inactive)	20.4% (inactive)
Nc1cc(=O)[nH]c(SCC(=O)Nc2ccc(Br)cc2)n1	825	8.2% (inactive)	-2.2% (inactive)	108	18.9% (inactive)	128	-0.507 (inactive)	4.3e-05 (inactive)	0.00582 (inactive)	1.99% (inactive)	4.12% (inactive)
COc1ccc(S(=O)(=O)N2CCCC(C(=O)NCc3ccccn3)C2)cc1 (stereo not drawn)	291	-2.2% (inactive)	8.2% (inactive)	72.3	1.9% (inactive)	76.8	-0.477 (inactive)	-2.4e-05 (inactive)	0.00625 (inactive)	12.7% (inactive)	35.6% (inactive)
Cc1c(C#N)sc2nc(-c3ccccc3)nc(N3CCCC3)c12	388	-8.7% (inactive)	-28.2% (inactive)	99.9	-50% (inactive)	130	-0.236 (inactive)	-1.1e-05 (inactive)	0.011 (active)	16.9% (inactive)	26% (inactive)
CCOC(=O)c1ccc(NC(=O)Nc2ccn(C)n2)cc1	354	8.8% (inactive)	11.9% (inactive)	110	-23.7% (inactive)	100	-0.383 (inactive)	-2.9e-05 (inactive)	0.00615 (inactive)	-16.4% (inactive)	-66.8% (inactive)
O=C(CSc1ncnc2c1cnn2Cc1ccccc1)Nc1ccc2c(c1)OCCO2	308	0.9% (inactive)	27.1% (inactive)	94.9	11.1% (inactive)	94.2	-0.36 (inactive)	-0.00015 (inactive)	0.00683 (inactive)	6.25% (inactive)	17.7% (inactive)
COc1ccc(N2C(N)=C(C#N)C(c3cccnc3)C3=C2CC(C)(C)CC3=O)cc1 (stereo not drawn)	446	-7.5% (inactive)	-1.2% (inactive)	97.7	-1.3% (inactive)	104	-0.461 (inactive)	-0.000329 (inactive)	0.00535 (inactive)	37.2% (inactive)	38.7% (inactive)
O=C(Cn1cnc2ccccc2c1=O)NCCC(=O)N1CCN(c2ccccc2)CC1	383	-10.7% (inactive)	8.8% (inactive)	99.4	12.8% (inactive)	95.3	-0.405 (inactive)	-9.9e-05 (inactive)	0.0056 (inactive)	15.8% (inactive)	23.6% (inactive)
Cc1cc(C(=O)NCc2ccc(S(N)(=O)=O)cc2)cs1	321	4.7% (inactive)	-10.8% (inactive)	108	9.5% (inactive)	91.3	-0.63 (inactive)	-2.4e-05 (inactive)	0.00394 (inactive)	13.4% (inactive)	10.9% (inactive)
CC(C)c1ncc(C(O)c2cccc3ccccc23)n1C (stereo not drawn)	640	-10.5% (inactive)	11.4% (inactive)	75.8	-10.8% (inactive)	123	-0.494 (inactive)	-6.2e-05 (inactive)	0.00406 (inactive)	-12.7% (inactive)	-7.56% (inactive)
O=C(CN(c1ccc(F)cc1)S(=O)(=O)c1ccc2c(c1)OCCO2)Nc1ccc2c(c1)OCO2	795	-6.1% (inactive)	-28.9% (inactive)	105	-49.1% (inactive)	114	-0.485 (inactive)	-3.3e-05 (inactive)	0.00328 (inactive)	16.4% (inactive)	16.1% (inactive)
CC(C)(C)OC(=O)NCCc1nnc(SCC(=O)c2ccc(Cl)cc2)o1	282	-3.2% (inactive)	36.8% (inactive)	77.1	-56.7% (inactive)	85.4	-0.495 (inactive)	1.3e-05 (inactive)	0.00407 (inactive)	5.48% (inactive)	34.1% (inactive)
COc1ccc(NC(=O)CN(c2ccc(C)cc2)S(C)(=O)=O)c(OC)c1	498	10.1% (inactive)	-0.7% (inactive)	92.5	-180% (inactive)	139	-0.392 (inactive)	-6e-05 (inactive)	0.0037 (inactive)	4.75% (inactive)	25.6% (inactive)
COc1ccc(N(CC(=O)Nc2cc(C)ccc2C)S(=O)(=O)c2c(C)nn(C)c2C)cc1	499	-2.3% (inactive)	30.5% (inactive)	65.3	-8.4% (inactive)	101	-0.603 (inactive)	-2.9e-05 (inactive)	0.0057 (inactive)	-2.9% (inactive)	21.3% (inactive)
CCOCCn1c(CN2CCN(CC)CC2)nc2c1c(=O)n(C)c(=O)n2C	638	2.9% (inactive)	12.8% (inactive)	92.7	-15.7% (inactive)	110	-0.568 (inactive)	-2.7e-05 (inactive)	0.0075 (inactive)	4.19% (inactive)	33.7% (inactive)
